Data reported in the supplement of paper PMC11732987, “Enantioselective OTUD7B fragment discovery through chemoproteomics screening and high-throughput optimisation” (Communications Chemistry, 2025).

Columns and labels:
Assay in all cases: log2 ratio of Biotin-Ahx-Ub-VS probe labelling (compound/DMSO); higher = less target engagement, active = hit call of the paper (q ≤ 0.05, log2 ratio ≤ -1)
Conditions in all cases: treatment time: 3 h
[1] = compound: CCC1N(CCc2sccc12)C(=O)CCl
Method in brief: (§1)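 For activity-based profiling, 495 µg portions of HEK293T lysate in Tris/CHAPS/IGEPAL buffer with protease inhibitors were treated in triplicate with compound at 50 or 200 µM or with DMSO for 3 h. A 1 h incubation with Biotin-Ahx-Ub-VS (0.5 µM final) followed, then NeutrAvidin enrichment, LysC and trypsin digestion and diaPASEF LC-MS/MS. The compound/DMSO base-two log ratios were averaged from median-normalised label-free quantities using an unpaired t-test. Proteins needed at least 2 unique peptides to be included.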

[2] = compound: CN1c2ccccc2C(CS1(=O)=O)NC(=O)CCl
Method in brief: as §1

[3] = compound: Cl.ClCC(=O)N1CCc2ncncc2C1
Method in brief: as §1

[4] = compound: Cl.Cn1ncc2C(CCCc12)NC(=O)CCl
Method in brief: as §1

[5] = compound: ClCC(=O)NC1CCOc2ccccc12
Method in brief: as §1

[6] = compound: ClCC(=O)NC1CCCc2ccccc12
Method in brief: (§2)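 Each value is an average ratio of compound to vehicle, calculated by unpaired t-test. Lysate from HEK293T cells (495 µg per sample) was incubated in triplicate with compound over a concentration range or vehicle for 3 h and then with Biotin-Ahx-Ub-VS (0.5 µM final) for 1 h. Probe-labelled deubiquitinases were captured on NeutrAvidin, digested and run by diaPASEF LC-MS/MS, with Spectronaut label-free quantities normalised to the global median. Ratios are log2, and only proteins with at least two unique peptides were used.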

[7] = compound: ClCC(=O)N[C@@H]1CCCc2ccccc12
Method in brief: as §2

[8] = compound: ClCC(=O)N[C@H]1CCCc2ccccc12
Method in brief: as §2

[9] = compound: CCC1N(CCc2cc(OC)c(Cl)cc12)C(=O)CCl
Method in brief: as §1

[10] = compound: CCCC1N(CCc2cc(OC)c(OC)cc12)C(=O)CCl
Method in brief: as §1

Measured: log2 ratio of Biotin-Ahx-Ub-VS probe labelling

USP39 (UniProt Q53GS9)
Sequence of UniProt Q53GS9 (Q53GS9 whole entry): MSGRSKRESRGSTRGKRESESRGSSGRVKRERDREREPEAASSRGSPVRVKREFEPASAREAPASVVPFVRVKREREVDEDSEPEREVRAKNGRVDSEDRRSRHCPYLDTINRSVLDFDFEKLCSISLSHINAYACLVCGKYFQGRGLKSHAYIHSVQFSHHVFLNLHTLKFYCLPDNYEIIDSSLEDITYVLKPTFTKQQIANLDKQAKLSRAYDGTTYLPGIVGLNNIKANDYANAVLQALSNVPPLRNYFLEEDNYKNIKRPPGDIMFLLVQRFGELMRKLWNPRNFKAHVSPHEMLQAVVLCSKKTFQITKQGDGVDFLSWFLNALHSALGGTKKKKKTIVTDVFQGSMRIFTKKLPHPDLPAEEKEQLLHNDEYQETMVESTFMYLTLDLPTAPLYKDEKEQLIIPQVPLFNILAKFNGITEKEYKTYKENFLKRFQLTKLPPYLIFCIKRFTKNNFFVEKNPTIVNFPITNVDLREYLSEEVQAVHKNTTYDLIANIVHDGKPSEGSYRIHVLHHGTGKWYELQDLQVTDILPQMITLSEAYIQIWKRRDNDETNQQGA
inactive: [1]; compound concentration: 50uM 0.0546 | [1]; compound concentration: 200uM -0.102 | [2]; compound concentration: 50uM -0.157 | [2]; compound concentration: 200uM -0.0618 | [3]; compound concentration: 50uM 0.0365 | [3]; compound concentration: 200uM -0.18 | [4]; compound concentration: 50uM 0.0136 | [4]; compound concentration: 200uM -0.0545 | [5]; compound concentration: 50uM 0.225 | [5]; compound concentration: 200uM -0.157 | [6]; compound concentration: 0.78uM -0.0849 | [6]; compound concentration: 1.56uM 0.00415 | [6]; compound concentration: 3.13uM -0.107 | [6]; compound concentration: 6.25uM -0.121 | [6]; compound concentration: 12.5uM -0.133 | [6]; compound concentration: 25uM -0.219 | [6]; compound concentration: 50uM -0.32 | [6]; compound concentration: 100uM -0.0966 | [6]; compound concentration: 200uM -0.188 | [7]; compound concentration: 0.78uM -0.138 | [7]; compound concentration: 1.56uM -0.0134 | [7]; compound concentration: 3.13uM 0.0533 | [7]; compound concentration: 6.25uM -0.0819 | [7]; compound concentration: 12.5uM -0.132 | [7]; compound concentration: 25uM -0.181 | [7]; compound concentration: 50uM -0.277 | [7]; compound concentration: 100uM -0.108 | [7]; compound concentration: 200uM -0.208 | [8]; compound concentration: 0.78uM 0.0296 | [8]; compound concentration: 1.56uM -0.22 | [8]; compound concentration: 3.13uM -0.0221 | [8]; compound concentration: 6.25uM -0.000844 | [8]; compound concentration: 12.5uM -0.0179 | [8]; compound concentration: 25uM -0.167 | [8]; compound concentration: 50uM -0.0419 | [8]; compound concentration: 100uM -0.206 | [8]; compound concentration: 200uM -0.187 | [9]; compound concentration: 50uM 0.209 | [9]; compound concentration: 200uM 0.0808 | [10]; compound concentration: 50uM -0.0814 | [10]; compound concentration: 200uM -0.0567

USP34 (UniProt Q70CQ2)
Sequence of UniProt Q70CQ2 (Q70CQ2 whole entry): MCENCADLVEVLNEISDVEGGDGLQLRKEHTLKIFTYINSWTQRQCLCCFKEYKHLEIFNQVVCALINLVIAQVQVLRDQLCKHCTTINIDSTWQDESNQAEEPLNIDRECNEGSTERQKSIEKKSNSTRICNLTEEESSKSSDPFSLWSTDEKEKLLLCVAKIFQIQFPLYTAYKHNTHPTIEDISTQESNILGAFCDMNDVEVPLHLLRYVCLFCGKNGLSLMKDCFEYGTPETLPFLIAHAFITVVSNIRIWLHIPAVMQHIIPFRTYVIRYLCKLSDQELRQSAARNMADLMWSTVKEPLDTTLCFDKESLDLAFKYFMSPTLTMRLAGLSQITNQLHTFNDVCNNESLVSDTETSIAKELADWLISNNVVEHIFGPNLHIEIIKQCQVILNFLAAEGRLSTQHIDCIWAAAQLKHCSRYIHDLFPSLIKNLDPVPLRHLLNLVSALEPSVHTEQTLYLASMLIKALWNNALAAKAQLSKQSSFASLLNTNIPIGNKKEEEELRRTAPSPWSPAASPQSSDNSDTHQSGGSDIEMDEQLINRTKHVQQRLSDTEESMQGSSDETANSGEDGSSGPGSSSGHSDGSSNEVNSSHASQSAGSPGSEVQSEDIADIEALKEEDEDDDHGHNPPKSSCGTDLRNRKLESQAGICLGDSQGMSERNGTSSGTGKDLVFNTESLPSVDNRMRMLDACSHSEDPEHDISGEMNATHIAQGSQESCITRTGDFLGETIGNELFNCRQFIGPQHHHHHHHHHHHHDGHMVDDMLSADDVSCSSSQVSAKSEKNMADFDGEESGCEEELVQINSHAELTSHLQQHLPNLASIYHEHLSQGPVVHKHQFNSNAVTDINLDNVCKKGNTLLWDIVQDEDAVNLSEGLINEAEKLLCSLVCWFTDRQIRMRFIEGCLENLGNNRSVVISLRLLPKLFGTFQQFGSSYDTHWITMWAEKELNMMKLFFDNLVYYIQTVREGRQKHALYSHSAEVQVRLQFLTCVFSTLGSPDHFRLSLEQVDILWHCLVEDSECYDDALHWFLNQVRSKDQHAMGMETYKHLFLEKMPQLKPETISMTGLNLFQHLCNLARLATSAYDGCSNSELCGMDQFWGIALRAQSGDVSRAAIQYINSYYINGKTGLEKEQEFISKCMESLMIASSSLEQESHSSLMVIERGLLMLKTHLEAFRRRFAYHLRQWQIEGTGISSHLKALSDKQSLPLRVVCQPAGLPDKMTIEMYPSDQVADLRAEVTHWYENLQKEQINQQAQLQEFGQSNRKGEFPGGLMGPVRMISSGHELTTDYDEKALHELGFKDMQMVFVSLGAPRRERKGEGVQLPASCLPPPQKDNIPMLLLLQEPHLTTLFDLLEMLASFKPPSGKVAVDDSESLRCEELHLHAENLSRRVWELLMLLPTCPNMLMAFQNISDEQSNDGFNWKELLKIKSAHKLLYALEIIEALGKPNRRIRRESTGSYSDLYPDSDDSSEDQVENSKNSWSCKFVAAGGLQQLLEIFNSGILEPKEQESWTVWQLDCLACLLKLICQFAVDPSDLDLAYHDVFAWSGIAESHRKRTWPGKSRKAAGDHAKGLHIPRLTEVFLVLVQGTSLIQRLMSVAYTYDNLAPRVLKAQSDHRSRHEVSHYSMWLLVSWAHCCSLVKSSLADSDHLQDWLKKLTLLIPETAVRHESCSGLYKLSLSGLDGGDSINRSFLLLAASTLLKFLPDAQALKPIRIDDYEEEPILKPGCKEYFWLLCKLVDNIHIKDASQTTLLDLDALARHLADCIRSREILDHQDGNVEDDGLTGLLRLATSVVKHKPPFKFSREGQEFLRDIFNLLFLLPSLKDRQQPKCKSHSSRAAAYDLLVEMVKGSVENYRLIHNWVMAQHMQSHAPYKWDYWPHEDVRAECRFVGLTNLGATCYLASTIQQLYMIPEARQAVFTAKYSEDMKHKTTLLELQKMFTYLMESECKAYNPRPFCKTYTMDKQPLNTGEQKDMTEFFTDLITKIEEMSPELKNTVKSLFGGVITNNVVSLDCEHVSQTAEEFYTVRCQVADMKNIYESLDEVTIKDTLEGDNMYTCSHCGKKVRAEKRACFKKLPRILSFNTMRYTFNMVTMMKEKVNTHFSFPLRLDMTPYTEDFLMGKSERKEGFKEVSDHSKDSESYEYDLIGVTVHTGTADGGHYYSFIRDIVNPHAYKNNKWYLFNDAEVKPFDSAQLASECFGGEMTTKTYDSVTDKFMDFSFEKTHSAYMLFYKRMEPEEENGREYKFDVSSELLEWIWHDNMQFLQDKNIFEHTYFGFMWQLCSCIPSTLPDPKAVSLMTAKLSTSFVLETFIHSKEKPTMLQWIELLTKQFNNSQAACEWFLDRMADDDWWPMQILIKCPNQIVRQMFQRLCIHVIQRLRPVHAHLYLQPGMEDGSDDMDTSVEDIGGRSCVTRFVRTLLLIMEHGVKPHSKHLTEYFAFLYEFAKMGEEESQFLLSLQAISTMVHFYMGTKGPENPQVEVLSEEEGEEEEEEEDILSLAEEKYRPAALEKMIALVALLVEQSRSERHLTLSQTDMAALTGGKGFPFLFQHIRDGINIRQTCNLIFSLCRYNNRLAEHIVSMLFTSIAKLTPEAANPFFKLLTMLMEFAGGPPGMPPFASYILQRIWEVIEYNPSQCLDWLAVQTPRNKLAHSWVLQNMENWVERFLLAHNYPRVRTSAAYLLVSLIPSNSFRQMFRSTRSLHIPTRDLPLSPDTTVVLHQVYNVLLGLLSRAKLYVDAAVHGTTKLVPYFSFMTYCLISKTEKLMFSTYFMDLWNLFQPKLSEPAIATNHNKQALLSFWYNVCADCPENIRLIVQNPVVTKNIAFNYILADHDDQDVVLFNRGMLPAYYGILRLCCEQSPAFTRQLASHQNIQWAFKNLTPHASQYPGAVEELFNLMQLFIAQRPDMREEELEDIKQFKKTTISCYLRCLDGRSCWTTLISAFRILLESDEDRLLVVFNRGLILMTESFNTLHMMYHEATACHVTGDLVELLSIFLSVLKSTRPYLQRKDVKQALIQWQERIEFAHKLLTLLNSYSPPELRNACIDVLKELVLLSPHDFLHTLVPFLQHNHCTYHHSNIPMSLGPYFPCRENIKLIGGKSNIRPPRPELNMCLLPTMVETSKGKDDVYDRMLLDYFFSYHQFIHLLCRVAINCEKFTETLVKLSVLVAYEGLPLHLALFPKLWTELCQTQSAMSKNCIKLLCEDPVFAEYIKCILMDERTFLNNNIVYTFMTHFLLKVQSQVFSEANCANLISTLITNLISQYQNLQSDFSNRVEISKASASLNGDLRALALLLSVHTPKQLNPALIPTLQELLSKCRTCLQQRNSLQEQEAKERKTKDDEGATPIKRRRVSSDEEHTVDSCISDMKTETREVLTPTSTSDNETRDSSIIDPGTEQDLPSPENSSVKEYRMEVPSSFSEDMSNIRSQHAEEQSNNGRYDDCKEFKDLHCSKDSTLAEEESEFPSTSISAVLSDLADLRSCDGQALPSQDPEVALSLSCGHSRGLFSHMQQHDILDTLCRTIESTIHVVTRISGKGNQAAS
inactive: [1]; compound concentration: 50uM 0.0562 | [1]; compound concentration: 200uM 0.0678 | [2]; compound concentration: 50uM -0.259 | [2]; compound concentration: 200uM -0.515 | [3]; compound concentration: 50uM -0.659 | [3]; compound concentration: 200uM 0.31 | [4]; compound concentration: 50uM 0.745 | [4]; compound concentration: 200uM -0.98 | [5]; compound concentration: 50uM -0.212 | [5]; compound concentration: 200uM -0.0537 | [6]; compound concentration: 0.78uM 0.221 | [6]; compound concentration: 1.56uM 0.0458 | [6]; compound concentration: 3.13uM 0.0621 | [6]; compound concentration: 6.25uM -0.0557 | [6]; compound concentration: 12.5uM -0.314 | [6]; compound concentration: 25uM 0.126 | [6]; compound concentration: 50uM 0.134 | [6]; compound concentration: 100uM 0.11 | [6]; compound concentration: 200uM -0.619 | [7]; compound concentration: 0.78uM -0.0727 | [7]; compound concentration: 1.56uM -0.0851 | [7]; compound concentration: 3.13uM -0.276 | [7]; compound concentration: 6.25uM -0.184 | [7]; compound concentration: 12.5uM -0.209 | [7]; compound concentration: 25uM -0.23 | [7]; compound concentration: 50uM -0.396 | [7]; compound concentration: 100uM 0.0355 | [7]; compound concentration: 200uM 0.0474 | [8]; compound concentration: 0.78uM 0.0344 | [8]; compound concentration: 1.56uM -0.271 | [8]; compound concentration: 3.13uM -0.199 | [8]; compound concentration: 6.25uM 0.0878 | [8]; compound concentration: 12.5uM 0.322 | [8]; compound concentration: 25uM -0.00214 | [8]; compound concentration: 50uM 0.198 | [8]; compound concentration: 100uM 0.181 | [8]; compound concentration: 200uM -0.295 | [9]; compound concentration: 50uM 0.165 | [10]; compound concentration: 50uM 0.0993 | [10]; compound concentration: 200uM 0.244
active: [9]; compound concentration: 200uM -1.07
